# Source: the supplement of paper PMC6555819
# How the values were obtained:
# Assay in all cases: PBM binding z-score (relative to random genomic background probes); higher = stronger binding; sequences stand for … in GC…GCGATTGACAGCGTAGAATGAAGG
# [1] = tested on: FXR:RXRa (NR concentration 270 nM, RXRa partner concentration 90 nM)
# How it was run: (§1)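 On custom Agilent 4×180K arrays, double-stranded probes with 34-nt variable regions carried direct-repeat seeds, single-nucleotide variants, half-site ablations or random human genomic background. Ligand-free nuclear receptor dimers were applied for 1 h, and binding was read with antibodies against each partner (one per run). Binding z-scores come from regression-normalized fluorescence, with the random background probes as reference.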
# [2] = tested on: LXRa:RXRa (NR concentration 270 nM, RXRa partner concentration 90 nM)
# How it was run: as §1
# [3] = tested on: LXRa homodimer (NR concentration 270 nM)
# How it was run: as §1
# [4] = tested on: LXRb:RXRa (NR concentration 270 nM, RXRa partner concentration 90 nM)
# How it was run: as §1
# [5] = tested on: LXRb homodimer (NR concentration 270 nM)
# How it was run: as §1
# [6] = tested on: PPARa:RXRa (NR concentration 270 nM, RXRa partner concentration 90 nM)
# How it was run: as §1
# [7] = tested on: PPARg:RXRa (NR concentration 180 nM, RXRa partner concentration 90 nM)
# How it was run: as §1
# [8] = tested on: PPARg:RXRa 270nM:90nM, anti-RXR (NR concentration 270 nM, RXRa partner concentration 90 nM)
# How it was run: as §1
# [9] = tested on: PPARg:RXRa 30nM:10nM, anti-RXR (NR concentration 30 nM, RXRa partner concentration 10 nM)
# How it was run: as §1
# [10] = tested on: PPARg:RXRa 90nM:30nM, anti-RXR (NR concentration 90 nM, RXRa partner concentration 30 nM)
# How it was run: as §1
# [11] = tested on: PPARg:RXRa DBDmut IVT, anti-RXR (DBD mutation: RXRa K156A/R161A, NR concentration 270 nM, RXRa partner concentration 90 nM)
# How it was run: as §1
# [12] = tested on: PPARg:RXRa IVT, anti-PPARg (NR concentration 270 nM, RXRa partner concentration 90 nM)
# How it was run: as §1
# [13] = tested on: PPARg DBDmut:RXRa IVT, anti-PPARg (DBD mutation: PPARg1 K132A/R137A, NR concentration 270 nM, RXRa partner concentration 90 nM)
# How it was run: as §1
# [14] = tested on: PPARg DBDmut IVT, anti-PPARg (DBD mutation: PPARg1 K132A/R137A, NR concentration 270 nM)
# How it was run: as §1
# [15] = tested on: PPARg homodimer (NR concentration 180 nM)
# How it was run: as §1
# [16] = tested on: PXR:RXRa (NR concentration 270 nM, RXRa partner concentration 90 nM)
# How it was run: as §1
# [17] = tested on: PXR homodimer (NR concentration 270 nM)
# How it was run: as §1
# [18] = tested on: RARa:RXR (NR concentration 270 nM, RXRa partner concentration 90 nM)
# How it was run: as §1
# [19] = tested on: RARa homodimer (NR concentration 270 nM)
# How it was run: as §1
# [20] = tested on: RARb:RXRa (NR concentration 270 nM, RXRa partner concentration 90 nM)
# How it was run: as §1
Sequence,PBM binding z-score [1],PBM binding z-score [2],PBM binding z-score [3],PBM binding z-score [4],PBM binding z-score [5],PBM binding z-score [6],PBM binding z-score [7],PBM binding z-score [8],PBM binding z-score [9],PBM binding z-score [10],PBM binding z-score [11],PBM binding z-score [12],PBM binding z-score [13],PBM binding z-score [14],PBM binding z-score [15],PBM binding z-score [16],PBM binding z-score [17],PBM binding z-score [18],PBM binding z-score [19],PBM binding z-score [20]
ACAGACAGGTGAGTGAAGGTAACTCACCTGGACG,0.567,0.338,-0.604,-0.347,-0.328,0.358,0.593,0.216,0.0231,-0.144,0.281,1.01,0.307,0.131,-0.03,-0.17,-0.14,0.495,-0.345,0.553
CGTCCAAGGTCAAGGTCAGTCAAAGAGACTCGAA,7.71,5.91,1.64,4.85,1.09,5.93,6.39,5.98,2.6,4.69,4.13,4.78,1.48,-0.095,4.54,4.99,1.7,5.42,2.49,5.83
CCTAGCAGGCCAAGGTCACTCAAGCATTTCGCTT,3.06,2.72,0.474,2.51,-0.42,3.34,1.14,2.44,-0.0507,1.65,2.14,1.93,-1.42,-0.849,1.92,3.35,0.64,3.65,0.757,3.55
TCTAGCAGGCCAGAGGGTTACTCAAGAGGTACGG,-0.419,-0.0387,-1.02,-0.282,-1.4,0.38,0.82,1.73,1.86,1.81,0.735,-0.175,-1.35,-1.09,-0.477,-0.175,-0.868,-0.0112,-0.732,0.213
CCAACTAGGTCAAAGGTCAAAGTCGAGCCAACCA,8.45,7.12,5.59,7.28,3.01,7.64,13.6,10.9,13.2,12.7,8.37,8.87,4.39,5.12,5.23,7.1,1.86,8.64,3.1,5.72
CCTACTGCGCCAAAAAGGTCATTGATGCCGATAA,4.02,4.8,4.24,4.54,1.52,4.78,1.47,3.17,1.18,2.45,0.459,1.48,0.19,0.294,4.51,4.87,3.21,5.58,3.23,4.05
GCCCGGAGGACAAGGTCAGAGCTTTGTCCGTAGA,1.63,1.41,-0.287,1.05,-1.25,1.98,-0.107,0.592,-0.793,-0.158,-0.658,0.093,-1.17,-2.1,0.821,1.56,-0.306,2.17,-1.21,3.16
